Most compounds without a hit are left out; they make up all but 2.8% or so of the library.
Beta2AR agonist: beta2AR agonists driving receptor internalization, primary screen, cell-based, FAP fluorogen, flow cytometry | Am2.2-beta2AR cells | response, % (concentration not given with the values) | 0.43% of 340,000 active | AID 504454, 2011;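 active = response above a set limit, near 3 SD of response in nonfluorescent compounds, cut at about 42% in these data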
Target sequence (P07550 whole entry, looked up): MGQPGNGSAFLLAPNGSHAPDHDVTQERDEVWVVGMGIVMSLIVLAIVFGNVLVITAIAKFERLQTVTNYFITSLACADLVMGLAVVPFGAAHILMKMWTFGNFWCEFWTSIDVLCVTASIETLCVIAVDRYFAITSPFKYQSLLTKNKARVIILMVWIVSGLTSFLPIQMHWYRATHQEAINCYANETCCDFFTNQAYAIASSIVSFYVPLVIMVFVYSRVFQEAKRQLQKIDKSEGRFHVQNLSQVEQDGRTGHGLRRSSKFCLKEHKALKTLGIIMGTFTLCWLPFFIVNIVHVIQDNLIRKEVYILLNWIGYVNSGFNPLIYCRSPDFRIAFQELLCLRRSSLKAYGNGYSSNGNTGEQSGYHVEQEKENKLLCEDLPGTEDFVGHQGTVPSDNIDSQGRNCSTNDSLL
Peg3 prom inh: Peg3 promoter-driven luciferase inhibitors, primary screen, cell-based, HeLa, luciferase luminescence; inhibition, % at 20 µM; HeLa PEG-Prom luciferase reporter, overnight; 1.7% of 360,000 active;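 active = inhibition of at least 50% at 20 µM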
CF NFkB block: inhibitors of PAF-induced NF-kB signaling, primary screen, cell-based, GFP fluorescence, uHTS | AID 588850, 2011 | 0.86% of 360,000 active | inhibition, % at 5 µM | KKLEB NF-kB-GFP reporter, GFP fluorescence overnight;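 active = at least 50% inhibition at 5 µM, scaled per plate between neutral and stimulator controls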;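 also: PAF is a Pseudomonas aeruginosa culture filtrate used as stimulus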
TRPM1 prom inh: inhibitors of MITF-dependent TRPM1 promoter reporter, primary screen, cell-based, SK-MEL-5, single point, luciferase. SK-MEL-5 TRPM1 promoter luciferase, 24 h. inhibition, % at 12.5 µM. 0.83% of 330,000 active. AID 488899, 2010;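 active = mean inhibition across replicates of 60% or more, whatever share of single replicates reaches that level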
HIF-2a block: HIF-2a reporter inhibitors, primary screen, luminescence, 786-0 RCC cells; 786-0 RCC cells HIF-2a reporter, luciferase luminescence, overnight; inhibition, % at 18.8 µM; 0.72% of 360,000 active; AID 624352, 2012;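 active = inhibition of the luminescence signal of 40% or more relative to plate controls, in a single-dose primary screen at 18.75 µM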
KKLEB cytotox: cytotoxicity in KKLEB CF airway cells, primary screen, cytotoxicity control for CF NF-kB inhibitor project, cell-based, uHTS, fluorescence assay plates. KKLEB CF airway cells viability, ATPlite luminescence, overnight; hits give low values; cells stimulated with P. aeruginosa culture filtrate. activity change (cytotoxicity), % at 5 µM. 0.36% of 360,000 active. AID 602141, 2011;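 active = corrected activity change at or below -50% at 5 µM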
Large screens that a line does not name were inactive.

O=C(Nc1ccc(Cl)c(S(=O)(=O)N2CCOCC2)c1)c1ccc(OCC2CCCO2)cc1 (stereo unspecified)	Peg3 prom inh 103, TRPM1 prom inh 72
COc1ccc(/C=C/C(=O)N(C)C2CCS(=O)(=O)C2)cc1 (stereo unspecified)	none
NC1(C#Cc2ccc3c(=O)c4ccccc4sc3c2)CCCCC1	none
CC(C)CNc1nnnc2c1sc1nc(N3CCOCC3)c3c(c12)CC(C)(C)SC3	none
O=C(Nc1nc2cc3c(cc2s1)OCCO3)c1ccc([N+](=O)[O-])o1	CF NFkB block 83
CCOc1ccc(C(=O)Nc2cccc(C(=O)O)c2)cc1Cl	HIF-2a block 63
COc1cc(NC(=O)c2cc3c(C)nc4ccccc4c3o2)cc(OC)c1OC	Peg3 prom inh 56
CCCCC(=O)NC(c1cccs1)c1cc(Cl)c2cccnc2c1O (stereo unspecified)	Peg3 prom inh 51
COc1cc(NC(=O)CSc2nc(C3CC3)nc3ccccc23)cc(OC)c1	Peg3 prom inh 99
CC1=C(C(=O)N(C)C)CC(CC(=O)NC2CCCCC2)C(=O)N1CCCN1CCCC1=O (stereo unspecified)	Peg3 prom inh 60 (no result: Beta2AR agonist, TRPM1 prom inh)
CCOc1cc([C@@H]2C[C@H]3CN(c4ccccc4)C(=O)[C@]34CCCN24)ccc1OC	Peg3 prom inh 98.4
Cc1ccc2[nH]c(-c3cccc(F)c3)cc(=O)c2c1	none
Cc1ccc(C(=O)OCC(=O)NCc2ccco2)cc1	none
CCn1c(SCC(=O)c2cc(OC)ccc2OC)nnc1-c1ccncc1	Peg3 prom inh 70.3
CC(C)CNC(=O)C1(C)CCCN1Cc1ccc(S(C)(=O)=O)cc1 (stereo unspecified)	none (no result: Beta2AR agonist, TRPM1 prom inh)
O=c1[nH]c(C2CCN(S(=O)(=O)c3cccc(C(F)(F)F)c3)CC2)nc2c1nnn2Cc1cccc(F)c1	Peg3 prom inh 51.4
OC(CNCCc1ccccc1)COc1ccc(OCC(O)CNCCc2ccccc2)cc1 (stereo unspecified)	Peg3 prom inh 102, TRPM1 prom inh 84
C=CCNc1nc(-c2sc(NC(=O)C(C)(C)C)nc2C)c(-n2cc(-c3ccccc3)nn2)s1	none (no result: Beta2AR agonist, Peg3 prom inh, CF NFkB block, TRPM1 prom inh, KKLEB cytotox)
OC(CNCCc1ccc(Cl)cc1)COc1cc(Cl)ccc1Cl (stereo unspecified)	Peg3 prom inh 104
COc1cccc(/C=C2\SC(=S)N(CCCC(=O)N(CCO)c3ccccc3)C2=O)c1	Peg3 prom inh 79, HIF-2a block 86 (no result: Beta2AR agonist)
COc1cc(/C=C/C(C)=O)cc(OC)c1OC	none
OC(CNCCC(c1ccccc1)c1ccccc1)COc1ccccc1 (stereo unspecified)	Peg3 prom inh 60
Cc1ccc(-c2nc3ncccc3o2)cc1NC(=O)c1ccco1	none
C[C@@H]1CN([C@H](C)CO)S(=O)(=O)c2ccc(Br)cc2O[C@H]1CN(C)C(=O)C1CCCCC1	none (no result: Beta2AR agonist, TRPM1 prom inh)
CC(c1nccs1)N(C)C(=O)CCc1nnc(-c2ccc(-c3ccccc3)cc2)o1 (stereo unspecified)	none
O=S(=O)(Cc1ccccc1)Nc1ccccc1	none
COc1ccccc1-c1csc(C(C)(O)c2ccccc2)n1 (stereo unspecified)	none (no result: Beta2AR agonist, TRPM1 prom inh)
Cc1ccccc1Cn1c(C)c(C(=O)NCC(C)C)sc1=O	none (no result: Beta2AR agonist, TRPM1 prom inh)
Cc1cc2nc(-c3ccccc3)c(Cc3ccsc3)n2c(C)c1Br	none (no result: Beta2AR agonist, Peg3 prom inh, CF NFkB block, TRPM1 prom inh, KKLEB cytotox)
O=C(C[C@H]1CC[C@@H]2[C@H](COC[C@@H](O)CN2C(=O)C2CC2)O1)NCc1ccccc1Cl	none (no result: Beta2AR agonist, Peg3 prom inh, CF NFkB block, TRPM1 prom inh, KKLEB cytotox)
CCc1c(C)[nH]n(-c2nc(-c3ccccc3)cs2)c1=O	none
O=c1cc(-c2ccccc2Cl)oc2ccc([N+](=O)[O-])c(O)c12	none
O=C(CN(c1ccc(Br)cc1)S(=O)(=O)c1ccc(Cl)c([N+](=O)[O-])c1)NCCc1ccccc1	Peg3 prom inh 65.2
CC(=O)c1cccc(-c2ccnc3c2CC(C(=O)NCc2ccccc2)O3)c1 (stereo unspecified)	none (no result: Beta2AR agonist, TRPM1 prom inh)
C=C1C(=O)[C@]23C[C@H]1CCC2[C@@]1(C)C(C[C@@H]3O)[C@](C)(C(=O)OC)CC[C@@H]1O (stereo partly specified)	Peg3 prom inh 100, CF NFkB block 90, HIF-2a block 99, KKLEB cytotox -73 (no result: Beta2AR agonist, TRPM1 prom inh)
COC(=O)[C@@]12C[C@@H](CC(=O)NCc3cccs3)C(=O)N(Cc3cccc4ccccc34)C1=CCC(C)(C)C2	none (no result: Beta2AR agonist, Peg3 prom inh, CF NFkB block, TRPM1 prom inh, KKLEB cytotox)
COc1cc2c(cc1OC)C(C)N(C(=O)[C@@H](NC(=O)c1ccccc1)C(C)C)CC2 (stereo partly specified)	none
COc1ccc(CCCNC(=O)C2(C)Cc3c(-c4ccc(NC(C)=O)cc4)ccnc3O2)cc1 (stereo unspecified)	none (no result: Beta2AR agonist, TRPM1 prom inh)
CSc1cccc(NC(=O)C(=O)NCc2ccccc2)c1	none
C=C1C(=O)C23C(O)C1CCC2C12CCCC(C)(COC(C)=O)C1C(O)C3(O)OC2 (stereo unspecified)	Beta2AR agonist 57.7, Peg3 prom inh 107.0, CF NFkB block 90.7, TRPM1 prom inh 97.1, HIF-2a block 93.1, KKLEB cytotox -91.3
CCN(CC)CCCNc1ccc2ncn3c4ccc(O)cc4c(=O)c1c23	none
O=C(NCc1ccccc1)C1C(=O)Nc2ccccc2C(=O)N1Cc1ccccc1 (stereo unspecified)	none (no result: Beta2AR agonist, Peg3 prom inh, CF NFkB block, TRPM1 prom inh, KKLEB cytotox)
Cc1nn(C(C)C)c(C)c1CN1CCC(C(=O)Nc2cccc(-c3cccc(F)c3)c2)CC1	Peg3 prom inh 89, TRPM1 prom inh 61
O=[N+]([O-])c1cc([N+](=O)[O-])c2cccnc2c1Oc1ccccc1O	Beta2AR agonist 50.8, Peg3 prom inh 50.9
O=C(CCl)Nc1cccc(Oc2ccccc2)c1	TRPM1 prom inh 66
O=C1OCCC1Sc1nnc(-c2ccc(Br)cc2)o1 (stereo unspecified)	HIF-2a block 47
O=C1C(Nc2ccc(O)cc2)=C/C(=N/S(=O)(=O)c2cccs2)c2ccccc21	Beta2AR agonist 61.4, Peg3 prom inh 105.9, CF NFkB block 92.9, TRPM1 prom inh 108.2, HIF-2a block 40.1, KKLEB cytotox -64.6
COc1cccc2oc3ccc(C#CC4(N)CCCCC4)cc3c(=O)c12	Peg3 prom inh 60

Bioassay records deposited in PubChem BioAssay by several laboratories.
